# In PubChem BioAssay (NCI):
# This is part of a sample that, as a whole, favours compounds with a hit. Of some 79,000 tested, about 15% had one in any assay. The source made the active and inactive calls. Rule as the data show it: active = growth inhibition above about 70%; inactive = the rest.
# Experiment: NCI Yeast Anticancer Drug Screen. Data for the rad50 strain (AID 155);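 also: 0% = growth of vehicle-only cultures of the same strain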
# Conditions: S. cerevisiae rad50 strain growth inhibition; at 50.0 µM (retest, dose inferred, filed as 5.0); active compounds read high
# Procedure, shortened: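 Relative growth inhibition (compound vs vehicle) was measured in yeast with a defined repair-gene alteration.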
row,Compound,growth inhibition
1,CC(C)c1ccc2c(c1)CC[C@@H]1[C@](C)(CO)CCC[C@]21C,94% (active)
2,O=c1c2ccccc2ncn1Cc1ccccc1[N+](=O)[O-],14% (inactive)
3,O=C(NO)C(=O)Nc1cc(Cl)ccc1Cl,57% (inactive)
4,CCCCCCCCCCCCOC(=O)C[n+]1cccc(C(=O)Nc2ccccc2)c1,98% (active)
5,O=C1C=CC(=O)c2ccc(=O)ccc21,99% (active)
6,Cn1c(=O)nc2n(-c3ccc(Cl)cc3)c3cc(Cl)ccc3nc-2c1=O,20% (inactive)
7,Clc1ccc(CN2COc3c(ccc4ccccc34)C2)cc1,78% (active)
8,C1CCN(c2nc(N3CCOCC3)c3[nH]c(N4CCCCC4)nc3n2)CC1,84% (active)
9,O=C1c2ccccc2-c2cc([N+](=O)[O-])c([N+](=O)[O-])cc21,99% (active)
10,CCC[CH2][Sn]([CH2]CCC)([O]C(=O)Cc1ccc(F)cc1)[O]C(=O)Cc1ccc(F)cc1,27% (inactive)
11,ClCc1ccc2oc3ccccc3c2c1,8% (inactive)
12,O=C1Oc2ccccc2C(=O)/C1=C/N1C(=O)/C(=C/c2ccc([N+](=O)[O-])cc2)SC1=S,68% (inactive)
13,COC1=CC(=O)c2ncc(Cl)cc2C1=O,97% (active)
14,CN(C)c1ccc(C(c2ccc(N(C)C)cc2)c2ccc3c(c2)OCO3)cc1,66% (inactive)
15,CC(C)(C)OC(=O)CSC#N,93% (active)
16,CN=c1ss/c(=N\C(=S)N(C)C)n1-c1ccccc1,-10% (inactive)
17,CCCCCCCCCCCCCCCBr,4% (inactive)
18,O=c1c2ccccc2[nH]c2c1[nH]c1ccccc12,23% (inactive)
